Results filed as inconclusive are left out. Where a call stands in place of a potency, no number is given. The source made the active and inactive calls. Calls follow the shape of the dose curve; as a rule, active = well fitted curve in the direction sought with a large enough effect; inconclusive = small, poorly fitted or top-dose-only effect, or another doubt; inactive = no such curve, though single readings can be large; an effect the other way counts as inactive or inconclusive.
Assays:
Furin (Homo sapiens) = Furin (Homo sapiens) (UniProt P09958); assay: Furin counterscreen qHTS for Zika virus inhibitors (AID 1347149); also: nearly all actives have a fitted effect of over 70% in size; also: potency is read from the fitted curve at half-maximal effect
Outline: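 Counterscreen measures cleavage of 2 microM BOC-RVRR-AMC, below its ~15 microM Km, by 5 nM full-length human furin at pH 7.0 after a 15-min compound preincubation. Inhibition derives from the 15-min fluorescence increase at 37C.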

[1] = Confirmatory screen GU Rhodamine qHTS for Zika virus inhibitors qHTS (AID 1347157); also: potency is read from the fitted curve at half-maximal effect; nearly all actives have a fitted effect of over 70% in size
Outline: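 Percent inhibition derives from the 15-min fluorescence change (ex 480, em 540 nm), normalized to no-enzyme and no-inhibitor wells. Reactions contained 25 nM NS2B-NS3 complex and 1.5 microM substrate in 10 mM Tris-HCl pH 8.0.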

[2] = ZIKV-mCherry secondary qHTS for Zika virus inhibitors (AID 1347158); also: top concentration of the series differs between compounds
Outline: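 Compounds were tested in Vero monkey kidney cells infected with recombinant mCherry-expressing Zika virus at MOI 1 for 48-72 h at 37 °C. Fixed cells were nuclear-stained and imaged, and infection rate was taken as the fraction of mCherry-positive cells.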

[3] = Confirmatory screen NINDS Rhodamine qHTS for Zika virus inhibitors (AID 1347161); also: potency is read from the fitted curve at half-maximal effect; nearly all actives have a fitted effect of over 60% in size
Outline: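 Percent inhibition, normalized to uninhibited and enzyme-free controls, is fitted to a 4-parameter Hill equation. Fluorescence change comes from a 15-min cleavage of 1.5 microM bis-peptide Rhodamine110 substrate by 25 nM linked NS2B-NS3 at room temperature.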

[4] = test system: Zika virus NS2B-NS3 protease (linked construct); assay: Confirmatory screen NINDS AMC qHTS for Zika virus inhibitors (AID 1347152); also: nearly all actives have a fitted effect of over 70% in size; also: potency is read from the fitted curve at half-maximal effect
Outline: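 Enzyme (1 nM, linked construct) was preincubated with compound for 15 minutes at room temperature in 10 mM Tris-HCl pH 8.0 with 0.01% Tween 20. Bz-Nle-Lys-Arg-Arg-AMC was then added to 10 microM, and AMC fluorescence was recorded immediately and after 15 minutes.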

[5] = Tertiary RLuc qRT-PCR qHTS assay for Zika virus inhibitors (AID 1347169); also: top concentration of the series differs between compounds; nearly all actives have a fitted effect of over 55% in size
Outline: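 Vero, 1,000 cells/well, o/n 37 C; cpd pinned in DMSO; ZIKV-RLuc Cambodian, MOI 1-2, 48-72 h 37 C; live-cell RLuc substrate, lum read at 1-1.5 h.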

[6] = test system: Zika virus NS2B-NS3 protease (unlinked complex); assay: Confirmatory screen GU AMC qHTS for Zika virus inhibitors (AID 1347153); also: nearly all actives have a fitted effect of over 70% in size;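 as to potency: enzyme at 25 nM with substrate at 10 µM below its Km of 18.3 µM; potency is read from the fitted curve at half-maximal effect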
Outline: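 Noncovalent NS2B hydrophilic domain/NS3 protease complex (25 nM) in 10 mM Tris-HCl pH 8.0, 0.01% Tween 20 was preincubated 15 min at room temperature with compounds. Then 10 µM AMC substrate (Km 18.3 µM) was added; fluorescence was read over 15 min and fitted to a 4-parameter Hill equation.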

[7] = test system: Zika virus NS2B-NS3 protease (linked); assay: 384 well plate NINDS AMC confirmatory qHTS for Zika virus inhibitors (AID 1347163);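 also: linked protease at 5 30 or 60 nM final depending on run; fluorescence of AMC released from Ac-VKTGKR-AMC peptide cleaved by the protease; top concentration of the series differs between compounds; nearly all actives have a fitted effect of over 50% in size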
Outline: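 Fluorescence at 355/460 nm was read after 25 minutes of cleavage of 30 microM Ac-VKTGKR-AMC at room temperature, in the dark. Before substrate addition, compounds (up to 1 mM final) sat ~15 minutes with 5, 30 or 60 nM linked protease. Signals were normalized to no-enzyme and no-inhibitor wells.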

[8] = test system: Zika virus NS2B-NS3 protease (linked construct); assay: 384 well plate NINDS Rhodamine confirmatory qHTS for Zika virus inhibitors (AID 1347164);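 also: fluorescence from protease cleavage of Ac-LKRR-rhodamine 110 substrate; potency is read from the fitted curve at half-maximal effect; nearly all actives have a fitted effect of over 65% in size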
Outline: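 Enzyme (final 5/30/60 nM) + cpd (DMSO), ~15 min; add Ac-LKRR-Rd 10 microM final; 25 min RT, dark; FI ex 485/em 538; normalized to no-enzyme, no-inhibitor ctrls; aprotinin intraplate ctrl.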

Chain of Furin (Homo sapiens) (P09958 whole entry, looked up): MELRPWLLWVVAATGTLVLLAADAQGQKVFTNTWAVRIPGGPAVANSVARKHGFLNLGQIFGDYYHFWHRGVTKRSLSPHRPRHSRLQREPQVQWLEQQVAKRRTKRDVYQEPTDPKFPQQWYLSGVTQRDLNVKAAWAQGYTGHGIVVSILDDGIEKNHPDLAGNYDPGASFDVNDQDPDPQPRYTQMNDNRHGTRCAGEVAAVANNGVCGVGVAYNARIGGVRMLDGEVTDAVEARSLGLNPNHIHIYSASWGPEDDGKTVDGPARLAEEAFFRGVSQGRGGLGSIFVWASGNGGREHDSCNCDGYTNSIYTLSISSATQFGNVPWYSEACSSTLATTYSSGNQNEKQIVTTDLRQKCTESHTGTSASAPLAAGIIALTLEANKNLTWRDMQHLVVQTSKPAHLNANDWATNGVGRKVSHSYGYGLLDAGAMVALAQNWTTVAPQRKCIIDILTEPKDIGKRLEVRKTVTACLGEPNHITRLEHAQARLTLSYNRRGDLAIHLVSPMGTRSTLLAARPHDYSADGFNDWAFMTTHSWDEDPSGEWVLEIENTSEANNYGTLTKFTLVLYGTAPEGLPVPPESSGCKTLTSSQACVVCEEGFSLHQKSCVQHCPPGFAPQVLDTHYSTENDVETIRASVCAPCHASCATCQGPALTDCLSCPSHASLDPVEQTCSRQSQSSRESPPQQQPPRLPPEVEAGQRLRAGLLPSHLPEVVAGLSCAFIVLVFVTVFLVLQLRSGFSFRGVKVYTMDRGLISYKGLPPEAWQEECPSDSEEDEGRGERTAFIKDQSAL

| Compound | Potency (Furin (Homo sapiens)) | Potency [1] | Potency [2] | Potency [3] | Potency [4] | Potency [5] | Potency [6] | Potency [7] | Potency [8] |
| --- | --- | --- | --- | --- | --- | --- | --- | --- | --- |
| Cc1oc2c(cc(NS(=O)(=O)c3ccc(Cl)cc3)c3ccccc32)c1C(=O)OCc1ccccc1 | inactive | 28.2 µM (active) | inactive | 39.8 µM (active) |  |  |  |  |  |
| Clc1nc2n[nH]nc2nc1Cl | 39.8 µM (active) |  | inactive | 5.62 µM (active) | 22.4 µM (active) | inactive |  |  |  |
| O=C(O)COc1ccc(-c2nccc3c2C(=O)N(Cc2cccc(C(F)(F)F)c2)CC(CNC(=O)c2cccc(Cl)c2)O3)cc1 (stereo not drawn) | inactive |  |  |  |  | inactive | 49.4 µM (active) | inactive | 22.4 µM (active) |
| O=C(O)c1ccc(-c2ccc(OC(F)(F)F)cc2)cc1 | inactive |  |  |  | inactive | inactive | inactive |  |  |

— PubChem BioAssay (NCATS)
